The source made the active and inactive calls. The calls were made as follows: active = hit-call score of the fitted dose curve at least 0.9, where 1 is the maximum; inactive = score below 0.9.

One may read the AC50 as the concentration at which the activity in the assay is half-maximal.

Read-out in this assay: Interleukin-8 (IL8), CXCL8 (gene 3576)
Description: BSK_3C_IL8: BioMAP Diversity Plus: 3C Assay for Interleukin-8 (IL8) Biomarker Activity (AID 2283020). The note with it: primary human endothelial cells (HUVEC); actives raise or lower the signal. In short, it runs like this: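 Using DMSO-treated wells as the baseline, bidirectional curve fitting was applied to ELISA-measured IL-8 from human umbilical vein endothelial cultures sampled 24 h after compound addition.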
For the compound `COc1ccc(OC)c(N=Nc2c(O)ccc3ccccc23)c1`, the outcome was inactive.
In the case of `Oc1c(Cl)cc(Cl)c(Cl)c1Cc1c(O)c(Cl)cc(Cl)c1Cl`, the AC50 was 28.2 µM (active).
For the compound `CN(c1nccc(=O)[nH]1)C1CCN(c2nc3ccccc3n2Cc2ccc(F)cc2)CC1`, the outcome was inactive.
As for `CN(C)C(=S)SC(=S)N(C)C`, the AC50 is 3.95 µM (active).
For the compound `CC(=O)C1(C)CC2=C(CCCC2(C)C)CC1C` (stereo not drawn), the AC50 is 5.52 µM (active).
On the same count and under the same terms, the figure for `Cc1cc(CCC(=O)OCCOCCOCCOC(=O)CCc2cc(C)c(O)c(C(C)(C)C)c2)cc(C(C)(C)C)c1O` is 32.3 µM (active); for `c1ccc(Oc2ccccc2)cc1` it is 20 µM (active).
For the compound `IC(I)I`, the result was inactive.

The record behind these values is PubChem BioAssay (EPA / NIEHS).
